For 18 compounds, Potency and outcome results are on record in PubChem BioAssay (NCATS).

Inconclusive results are not listed. Activity calls are given as the source filed them. Unless noted, calls come from the whole dose curve; as a rule, active = well fitted curve in the direction sought with a large enough effect; inconclusive = small, poorly fitted or top-dose-only effect, or another doubt; inactive = no such curve, though single readings can be large; an effect the other way counts as inactive or inconclusive.

A short description of assay [1]: qHTS to identify inhibitors of the type 1 interferon - major histocompatibility complex class I in skeletal muscle: primary screen against the NCATS LOPAC collection (AID 1347405).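 Note: lytic HiBiT luminescence reporting HLA-B protein level.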 Note: potency is the fitted concentration of half-maximal effect. In short, it runs like this: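 After 24 h at 37 C with compounds (7-point, 1:4.3 dilutions, 46 uM top final) plus 4 ng/ml IFN-beta, luminescence from lytic HiBiT detection was measured. HLA-B*08:01 in C25cl48 myoblasts carried an endogenous C-terminal HiBiT tag; medium lacked dexamethasone.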
For orientation: In qHTS, concentration-response curves come from the screen itself.

Assay [2] can be described thus: Validation qHTS assay for inhibitors of Activation Induced Cytidine Deaminase (AID): UDG Counterscreen signal (AID 1347427). Put shortly:
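Fluorescence at 560 nm excitation, 665 nm emission reports UDG signal after 250 mM NaOH (2x) addition and 30 min. Enzymes (AID 1 uM, UDG 2 U/mL, at 4/3x) preincubated 10 min with compound, then 4 h with 4x 250 nM DJC20/DJC23 substrate at room temperature.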

Assay [3] concerns the target Single-stranded DNA cytosine deaminase (Homo sapiens) (UniProt Q9GZX7). Briefly: Validation qHTS assay for inhibitors of Activation Induced Cytidine Deaminase (AID): AID signal (AID 1347429). Put shortly:
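Compounds (final up to 114 uM) preincubated with AID plus UDG; 250 nM DJC20/DJC23 substrate mix (4x stock) added, 4 hr at room temperature, then NaOH, 30 min. Read 1 fluorescence at 540 nm excitation, 590 nm emission.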

Assay [4] is described as follows: Primary qHTS for inhibitors of La Crosse Virus (LACV) - induced cell death in SH-SY5Y cells (AID 1508616). Note: potency is the fitted concentration of half-maximal effect. Put shortly:
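Rescue of virus-induced death was read as ATPLite luminescence after 6 days at 37C, scaled between DMSO wells with LACV and without virus. Cells were SH-SY5Y, 6000/well, infected at 0.01 MOI after compound addition.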

For assay [5], the target named is Calcium and integrin-binding protein 1 (Homo sapiens) (UniProt Q99828). Briefly: Validation qHTS for Identification of Calcium Integrin Binding protein 1 (CIB1) Competitor (AID 1508618). In short, it runs like this: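 Displacement of FITC-alphaIIb peptide (100 nM) from CIB1-GST (1 uM) is monitored by polarization in quantitative HTS format; buffer carries 5 mM CaCl2 and 125 mM NaCl at pH 7.4, incubations are at room temperature.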

A short description of assay [6]: qHTS to identify inhibitors of the type 1 interferon - major histocompatibility complex class I in skeletal muscle: primary screen against the NCATS Pharmaceutical Collection (AID 1347407).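 Note: luminescence of HiBiT knocked into endogenous HLA-B as interferon-induced MHC class I level.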 In short, it runs like this:
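A qHTS format is used: 8-point, 1:5 compound series with 46 uM top final concentration, applied alongside 4 ng/ml IFN-beta to HLA-B*08:01-HiBiT knock-in myoblasts. Luminescence is measured after 24 h treatment.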

Assay [7] concerns the target Protein phosphatase 1D (Homo sapiens) (UniProt O15297). The experiment in a line: RapidFire Mass Spectrometry qHTS Assay for Modulators of WT P53-Induced Phosphatase 1 (WIP1) (AID 1347424).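 Note: amount of dephosphorylated VEPPL-S-QETFS peptide product formed by WIP1; potency is the fitted concentration of half-maximal effect.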 Put shortly:
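Mass-spectrometric measurement of dephosphorylated peptide after a 5 min room-temperature reaction of 10 nM WIP1 with 2 uM phosphopeptide, following 1 h compound preincubation in 30 mM MgCl2 buffer.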

The target of assay [8] is Calcium and integrin-binding protein 1 (Homo sapiens) (UniProt Q99828). The experiment in a line: Primary qHTS for Identification of Calcium Integrin Binding Protein 1 (CIB1) Competitor (AID 1508620). Note: potency is the fitted concentration of half-maximal effect. Put shortly: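 Fluorescence polarization competition: CIB1-GST (1 uM final) preincubated with compound 15 min at room temperature, then FITC-labeled alphaIIb peptide (100 nM final) added for another 15 min. Polarization read at Ex 480/Em 540.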

A short description of assay [9]: Primary qHTS for inhibitors of SARS-S pseudo-typed particle cell entry (AID 1479145; calls by dose curve; note: nearly all actives have a fitted effect of over 45% in size). Conditions: outcome: dose series up to 57.1 µM unless noted.
A short description of assay [10]: Primary qHTS for Huh7 cytotoxicity: counterscreen for inhibitors of MERS-S pseudotyped particle cell entry (AID 1479147; calls by dose curve). Conditions: outcome: dose series up to 57.1 µM unless noted.
A short description of assay [11]: Primary qHTS for inhibitors of MERS-S pseudo-typed particle cell entry (AID 1479149; calls by dose curve; note: nearly all actives have a fitted effect of over 60% in size). Conditions: outcome: dose series up to 57.1 µM unless noted.
The nature of assay [12]: Primary qHTS for Vero E6 cytotoxicity: counterscreen for inhibitors of SARS-S pseudo-typed particle cell entry (AID 1479150; calls by dose curve).
The nature of assay [13]: qHTS to identify inhibitors of the type 1 interferon - major histocompatibility complex class I in skeletal muscle: primary screen against the NCATS Mechanism Interrogation Plate v5.0 (MIPE) Libary (AID 1347411). Note: nearly all actives have a fitted effect of over 65% in size. Put shortly:
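Luminescence from CRISPR HiBit-tagged endogenous HLA-B in human myoblasts reported MHC class I level after 24 h of IFN-beta (4 ng/ml) plus compound. Compounds ran as 11-point 1:3 series, top 46 uM final.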

Chain of Calcium and integrin-binding protein 1 (Homo sapiens) (Q99828 whole entry, looked up): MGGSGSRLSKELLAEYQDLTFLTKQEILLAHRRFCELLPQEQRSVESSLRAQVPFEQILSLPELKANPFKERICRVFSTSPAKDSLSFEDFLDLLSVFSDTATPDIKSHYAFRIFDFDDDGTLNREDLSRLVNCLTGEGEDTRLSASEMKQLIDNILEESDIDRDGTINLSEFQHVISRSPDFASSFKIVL
Chain of Single-stranded DNA cytosine deaminase (Homo sapiens) (Q9GZX7 whole entry, looked up): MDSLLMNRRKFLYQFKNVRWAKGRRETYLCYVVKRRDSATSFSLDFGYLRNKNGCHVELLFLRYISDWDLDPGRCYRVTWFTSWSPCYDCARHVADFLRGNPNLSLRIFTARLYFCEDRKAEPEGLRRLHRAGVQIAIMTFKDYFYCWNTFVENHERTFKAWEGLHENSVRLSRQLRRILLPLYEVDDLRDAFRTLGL
Chain of Protein phosphatase 1D (Homo sapiens) (O15297 whole entry, looked up): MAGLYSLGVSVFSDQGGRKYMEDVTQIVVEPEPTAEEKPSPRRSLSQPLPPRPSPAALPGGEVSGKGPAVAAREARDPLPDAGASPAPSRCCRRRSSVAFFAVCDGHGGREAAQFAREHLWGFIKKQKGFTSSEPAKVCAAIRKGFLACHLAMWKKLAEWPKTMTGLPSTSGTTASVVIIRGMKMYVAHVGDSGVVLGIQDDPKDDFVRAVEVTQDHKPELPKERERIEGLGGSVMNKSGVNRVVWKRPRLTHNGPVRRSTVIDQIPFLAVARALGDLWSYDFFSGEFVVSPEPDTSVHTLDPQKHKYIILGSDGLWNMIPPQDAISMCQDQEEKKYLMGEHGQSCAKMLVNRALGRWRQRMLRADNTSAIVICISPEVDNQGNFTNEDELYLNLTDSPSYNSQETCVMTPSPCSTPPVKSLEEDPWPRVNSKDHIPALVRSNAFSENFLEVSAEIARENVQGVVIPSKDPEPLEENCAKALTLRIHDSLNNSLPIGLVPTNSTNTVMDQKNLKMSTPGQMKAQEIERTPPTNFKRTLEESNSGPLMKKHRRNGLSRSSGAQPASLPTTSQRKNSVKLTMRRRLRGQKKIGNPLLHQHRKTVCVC

With `CC(N)c1cccc(Cl)c1Cl` (stereo unspecified), the Potency result in assay [1], in [2], in assay [3], in [4] and in [5] was “inactive” throughout.

Consider `C[N+]1(C)CCN(c2ccccc2)CC1`, for which the Potency result in [1], in assay [2], in [3], in [4] and in assay [5] was “inactive” each time.

For `CN1CCC(c2c[nH]c3ccc(O)cc23)CC1`, the Potency result in assay [1], in assay [3], in assay [4] and in assay [5] was “inactive” in each case.

For `CN1CCc2cccc(Cl)c2CC1`, the Potency entry in assay [1], in [3], in assay [4] and in assay [5] was “inactive” each time.

As to `C=CCN1C[C@@H](C)N([C@H](c2ccc(C(=O)N(CC)CC)cc2)c2cccc(OC)c2)C[C@@H]1C`, the Potency result in assay [1], in assay [2], in assay [3], in assay [4] and in [5] was “inactive” in each case.

For the compound `C[CH2][Hg][S]c1ccccc1C(=O)O`, in assay [6], the call was inactive. In addition, the Potency in [7] was 35.5 µM (active); in assay [8] it was 22.4 µM (active).

For the compound `CCCN1CCC[C@@H](c2cccc(O)c2)C1`, the Potency result in assay [1], in assay [3], in assay [4] and in assay [5] was “inactive” throughout.

Regarding `CC(C)(C)OC(=O)NC1[C@H]2CNC[C@@H]12` (stereo partly specified), the Potency entry in [1] and in [5] was “inactive” throughout.

As to `NC(=O)COc1c(F)cc(SCCNS(=O)(=O)c2ccccc2)cc1F`, the Potency entry in assay [1], in assay [2], in assay [3], in assay [4] and in assay [5] was “inactive” throughout.

Consider `CCCN1CCc2cccc3c2[C@H]1Cc1ccc(O)c(O)c1-3`, for which the Potency entry in assay [1], in [3] and in [5] was “inactive” throughout.

`CCn1cnc2c(Nc3cccc(Cl)c3)nc(N[C@@H]3CCCC[C@@H]3N)nc21`: the Potency in assay [1] was 2.51 µM (active). Further, the Potency entry in assay [2], in assay [3] and in assay [5] was “inactive” in each case.

Consider `N[C@@H](Cn1ccc(=O)[nH]c1=O)C(=O)O`, for which the Potency entry in assay [3] and in assay [4] was “inactive” throughout.

Turning to `O=c1[nH]cc(N(CCCl)CCCl)c(=O)[nH]1`, the outcome in assay [9], in [10] and in [11] was “inactive [at 114 µM]” each time. In addition, the Potency result in assay [12] was “inactive”.

On to `C[N+]1(C)CCCCC1COC(=O)C(O)(c1ccccc1)c1ccccc1` (stereo unspecified), for which the compound was called inactive in assay [9], in assay [10] and in assay [11]. The Potency entry in assay [12] is “inactive”.

In the case of `CCCCCCCCCCCCCC(=O)O[C@@H]1[C@@H](C)[C@@]2(O)[C@@H](C=C(CO)C[C@@]3(O)C(=O)C(C)=C[C@@H]23)C2C(C)(C)[C@@]21OC(C)=O` (stereo partly specified), the Potency result in assay [2], in assay [3], in assay [4] and in [5] was “inactive” in each case.

For `COc1cc(C)[nH]c(=O)c1CNC(=O)c1c(C)n([C@H](C)C2CCOCC2)c2ccccc12`, the call in assay [13] was inactive. The Potency result in assay [8] was “inactive”.

On to `NC(Cc1ccc(N(CCCl)CCCl)cc1)C(=O)O` (stereo unspecified), for which the Potency result in assay [2] and in [3] was “inactive” throughout. Besides, the Potency in assay [4] is 0.794 µM (active).

Turning to `C=CCN1CC[C@]23c4c5ccc(O)c4O[C@H]2/C(=N/NC(=O)c2ccccc2)CC[C@@]3(O)[C@H]1C5`, the Potency entry in assay [2], in [3] and in assay [4] was “inactive” in each case.
